Compound activity as filed in PubChem.
LDHA inh = qHTS assay for inhibitors of human lactate dehydrogenase. L-lactate dehydrogenase A chain (Homo sapiens), P00338. purified LDHA, NADH/diaphorase-resazurin fluorescence; active compounds read low. activity change, % (values are at about 110 or 230 µM). AID 1347041, 2019. hit rate 0.15% among 480,000; in the data active means activity change below about -30%; inconclusive means mostly about -25% to -30%;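 further: plate controls were DMSO wells for no effect and wells without enzyme for full effect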
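Resorufin fluorescence (ex540/em590), read at 0 and 20 min after diaphorase/resazurin addition, reports the NADH left after a 5 min room-temperature reaction of 2 nM human LDH5 with 0.06 mM NADH and 0.2 mM pyruvate.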
Abeta rescue = qHTS for compounds that reverse cellular toxicity of Amyloid beta (A-beta) peptide in yeast: Primary Screen. yeast expressing A-beta42, growth rescue, OD600, 48 h; response scale: 0% DMSO, 100% iron-clioquinol control. Potency, µM (series often up to 46.1 µM), actives largely listed as activators. hit rate 0.063% among 410,000. AID 1347071, 2019; further: potency means the concentration at half of the fitted maximal effect; nearly all actives have a fitted effect of over 55% in size
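Yeast A-beta toxicity model in growth medium with pinned compounds, 48 h at 30 C; growth read as absorbance at 600 nm. Normalized to FeCl3/clioquinol equimolar mix (positive) and DMSO (negative).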
IDH1 R132H inh = qHTS for Inhibitors of mutant isocitrate dehydrogenase 1 (IDH1): qHTS; Isocitrate dehydrogenase [NADP] cytoplasmic (Homo sapiens), O75874; IDH1-R132H enzyme, NADPH consumption, diaphorase/resazurin fluorescence; AID 602179, 2012; Potency, µM (top dose mostly 76.6 µM), for inactives: at the top dose activity change, negative = inhibition, actives largely listed as inhibitors; hit rate 0.093% among 390,000; further: potency means the concentration at half of the fitted maximal effect; on the % scale 0 is the no-effect control and ±100 the full control effect; nearly all actives have a fitted effect of over 65% in size
Target sequence (O75874 whole entry R132H, stated change not applied): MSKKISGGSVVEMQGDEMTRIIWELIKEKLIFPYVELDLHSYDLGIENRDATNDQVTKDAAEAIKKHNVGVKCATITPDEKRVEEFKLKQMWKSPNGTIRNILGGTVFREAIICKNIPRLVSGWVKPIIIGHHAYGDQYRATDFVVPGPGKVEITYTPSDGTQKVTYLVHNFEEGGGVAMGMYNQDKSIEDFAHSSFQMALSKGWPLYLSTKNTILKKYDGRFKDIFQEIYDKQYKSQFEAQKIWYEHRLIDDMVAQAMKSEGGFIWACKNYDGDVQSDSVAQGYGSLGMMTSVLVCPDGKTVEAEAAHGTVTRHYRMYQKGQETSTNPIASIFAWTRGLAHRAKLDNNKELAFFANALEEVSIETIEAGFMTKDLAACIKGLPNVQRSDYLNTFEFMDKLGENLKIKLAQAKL
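IDH1-R132H (0.5 ug/mL) preincubated 30 min with compound, then NADPH (0.016 mM) and alpha-KG (2 mM) added; 80 min at RT, pH 7.5. Remaining NADPH coupled via diaphorase/resazurin to fluorescence (540/590 nm); concentration-response curves normalized to no-enzyme control.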
aSyn yeast inh = qHTS of alpha-syn Inhibitors; Yeast expressing alpha-synuclein, growth rescue, BacTiter-Glo, 24 h; hit rate 0.14% among 370,000; Potency, µM (highest dose often 46.1 µM), inactives show top-dose growth rescue (activation), usual class: activators; AID 652106, 2013; further: potency means the concentration at half of the fitted maximal effect; % of control where 0% means no effect; nearly all actives have a fitted effect of over 65% in size
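Galactose-induced alpha-syn yeast (OD600=0.02, raffinose-pregrown) + pinned cpd, 24 hr, 30 deg C; growth by BacTiter-Glo luminescence. Growth restoration scores as activation.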
FUS yeast rescue = qHTS for Suppressors of FUS Proteinopathy: Primary screen using FUS-linked yeast assay; Potency, µM (doses to about 76.6 µM), actives largely listed as activators; hit rate 0.24% among 390,000; AID 1347120, 2019; S. cerevisiae FUS-expressing, growth rescue, OD600, 24 h;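 further: potency means the concentration at half of the fitted maximal effect; plate controls were DMSO vehicle for no effect and reference control for full effect; nearly all actives have a fitted effect of over 55% in size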
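Restored growth of FUS-toxic S. cerevisiae, read as 600 nm absorbance after 24 h at 30C in galactose medium (starting OD 0.005). Controls CP55940 and DMSO.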
TDP-43 yeast inh = qHTS of TDP-43 Inhibitors; Potency, µM (doses to about 46.1 µM), inactives show at the highest dose growth rescue (activation), actives largely listed as activators; hit rate 1.8% among 410,000; TDP-43 expressing yeast growth rescue, BacTiter-Glo, 24 h; further: potency means the concentration at half of the fitted maximal effect; % of control where 0% means no effect; nearly all actives have a fitted effect of over 50% in size
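Galactose-induced TDP-43 yeast, OD600=0.02, compound pinned; 24 hr, 30 deg C; BacTiter-Glo luminescence for growth. Inhibitors of TDP-43 toxicity read as activators.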
* = called active by the depositor; i = inactive; ? = inconclusive; · = not tested or not shown; [ ] = dose if it differs, or a comment. A selection: hits, their analogues and other compounds. The true share with any hit is near 2%. Unless noted, the call rests on the fitted dose curve; in most records, active means well fitted curve in the direction sought with a large enough effect; inconclusive means small, poorly fitted or top-dose-only effect, or another doubt; inactive means no such curve, though single readings can be large; an effect the other way counts as inactive or inconclusive.

SMILES	LDHA inh	Abeta rescue	IDH1 R132H inh	aSyn yeast inh	FUS yeast rescue	TDP-43 yeast inh
COc1ccc(-c2nc(-c3nonc3N)no2)cc1	-7	·	·	·	·	·
Cc1ccc(-c2nc(N)s[n+]2-c2ccccc2)cc1	3	i	1%	10%	·	?
O=Cc1ccc(-c2ccc(Cl)cc2Cl)[nH]1	-11	i	-15%	10%	i	20µM*
COc1cc(NC(=O)c2nn(C)c(=O)c3ccccc23)cc(OC)c1OC	9	·	·	·	·	·
CC(NC(=O)CCCNC(=O)C1CC1)c1ccc(C#N)cc1 (stereo not given)	-9	·	·	·	·	·
Cc1ccc(-c2nc3c4ccccc4ccn3c2Cc2ccccc2)cc1	2	i	10%	0%	?	0%
CCCCn1c(CCC(=O)O)ccc1-c1cccs1	0	i	-11%	16%	i	18µM*
Cc1cccn2c(=O)cc(CSc3ccccc3NC(=O)c3ccccc3Cl)nc12	-32*	·	·	·	·	·
Cc1ccc(SCCC(=O)OCn2nnc3ccccc3c2=O)cc1	-11	i	18%	4%	i	35µM*
Cc1ccccc1OCCOC(=O)c1c(-c2ccccc2)noc1C	-10	i	0%	1%	i	-1%
Cc1cccc(CSCCNC(=O)COc2ccc(Cl)cc2)c1	-4	i	-10%	9%	i	?
COc1ccc(NC(=O)c2cc(-c3cc(Cl)ccc3C)n[nH]2)cc1OC	-3	i	·	10%	i	20µM*
CCc1ccc2nc(N3CCN(C(=O)c4ccccc4)CC3)sc2c1	-11	i	-4%	·	i	11µM*
Cc1ncc(-c2ccc(S(=O)(=O)Nc3ccc(C)c(F)c3)cc2)o1	-31*	·	·	·	·	·
COC(=O)[C@]12CCCCC=C1N(Cc1ccco1)C(=O)[C@H](CC(=O)N1CCC(c3ccccc3)CC1)C2	2	i	·	7%	i	13µM*
CCCCOCCCNC(=O)C[C@H]1C[C@@]2(C(=O)OC)C(=C[C@H](C3CCCC3)O[C@@H]2C)N(Cc2cccc3ccccc23)C1=O	·	·	·	·	8.9µM*	·
Cc1cc(C)c2nc(Nc3nc(C(C)C)cc(=O)[nH]3)nc(C)c2c1	-32*	·	·	·	·	·
Oc1ccc(/C=N/Nc2ccc(C(F)(F)F)cn2)cc1	0	?	12%	-24%	i	10µM*
COc1ccc(CNC(=O)C2=C(c3ccccc3)c3cc(Cl)ccc3S(=O)(=O)N2C)c(OC)c1	-21	·	·	·	·	·
O=C(C(=Cc1ccc(F)cc1)c1ccccc1)c1ccc(O)cc1	-18	i	-1%	-57%	·	9%
Clc1ccc(C[n+]2csc3ccccc32)cc1	-6	i	0%	-11%	·	25µM*
O=C1C=C(c2cc(F)ccc2F)C[C@@H](c2ccc(F)cc2)C1	-3	i	8%	10%	i	22µM*
Cc1ccc(-c2csc3ncn(Cc4ccc(C(=O)O)cc4)c(=O)c23)cc1C	-2	i	-1%	?	i	20µM*
S=C(NCc1cccs1)Nc1ccc(Br)cc1	1	·	·	·	·	·
COc1cc(/C=C(/CC(=O)O)c2nc3ccccc3s2)cc(OC)c1	12	·	·	·	·	·
SMILES	LDHA inh	Abeta rescue	IDH1 R132H inh	aSyn yeast inh	FUS yeast rescue	TDP-43 yeast inh
CCN(CC)C(=O)CN(C1CCCCC1)S(=O)(=O)c1ccc(Br)cc1	-37*	·	·	·	·	·
C/C(=N\Nc1cc(C)nc(-c2ccccc2O)n1)c1ccccc1	1	i	-4%	-14%	i	10µM*
Oc1ccc(-c2csc(Nc3cccc(O)c3)n2)cc1	10	·	·	·	·	·
COC(=O)c1cccc(C#CC(NP(=O)(c2ccccc2)c2ccccc2)c2ccccc2)c1 (stereo not given)	1	i	-10%	-2%	?	2%
COCCNC(=O)C(=O)N1CCN(c2nc(C(C)C)c3c(c2C#N)CCCC3)CC1	1	·	·	·	·	·
O=C(O)c1ccc(OS(=O)(=O)c2ccc(Cl)s2)cc1	-5	i	2%	5%	i	14µM*
Cc1ccc(O)c(NC(=O)CCS(=O)(=O)c2nc(-c3cccs3)cc(C(F)(F)F)n2)c1	-2	i	-6%	·	i	11µM*
COc1cccc2cc(/C(=N/O)c3ccccc3)oc12	-2	i	-5%	16%	i	11µM*
COc1ccccc1NC(=O)Cn1nc(-c2ccc(C)cc2)c2c(c1=O)CCCC2	2	i	13%	·	i	32µM*
CCCN1CNC(=S)N(N2CN(CCC)CNC2=S)C1	-4	·	·	·	·	·
NC(=O)c1ccc(N2CCN(c3ncc(C(F)(F)F)cc3Cl)CC2)cc1	-3	i	-5%	8%	i	5%
Cc1cc2ncn(/N=C/c3ccc([N+](=O)[O-])s3)c2cc1C	-2	i	4%	10%	·	13µM*
COC(=O)C1=C(c2ccccc2)c2ccccc2S(=O)(=O)N1CC(=O)Nc1cc(Cl)ccc1C	4	·	·	·	·	·
O=C(COC(=O)C1(c2ccccc2F)CCCC1)NCc1ccc2c(c1)OCO2	-10	i	4%	19%	·	16µM*
COc1ccc(C(=O)C(CN2CCOCC2)c2ccccc2)cc1 (stereo not given)	-7	i	3%	0%	i	?
COc1ccc(N(C(=O)c2snc(C(N)=O)c2N)C(C(=O)NC2CCCC2)c2ccc3ncccc3c2)cc1 (stereo not given)	3	i	-1%	-5%	28µM*	-20%
CCCNC(=O)N(C)C[C@@H]1Oc2cc(C#C[C@H](C)O)ccc2S(=O)(=O)N([C@H](C)CO)C[C@H]1C	2	i	20%	5µM*	i	6%
CCCCCn1c(=O)c2ccccc2n2c(=S)[nH]nc12	-1	i	-5%	9%	i	11µM*
Cc1ccc2c(C(=O)O)cc(-c3cccs3)nc2c1C	-14	·	·	·	·	·
C=CCN=c1scc(-c2ccc(F)cc2)n1/N=C/c1ccccn1	0	?	4%	-6%	i	?
Cc1nc(N2CCN(C(=O)COc3ccccc3)CC2)c2c(C)c(C)sc2n1	-3	i	5%	-2%	i	16µM*
Cc1occc1-c1nnc(SC(C(=O)N2CCCC2)c2ccccc2)n1-c1ccccc1 (stereo not given)	-2	·	·	·	·	·
